Screening results as filed in PubChem.
This excerpt belongs to a sample that is enriched for hits.
Cruzain Triton = blocks cruzain activity in presence of Triton detergent | P25779 | purified cruzain, Z-FR-AMC fluorescence, 0.01% Triton | Potency, µM, inactives show max response, negative = inhibition, most hits filed as inhibitors | 0.43% of 200,000 active | AID 1478;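 further: plate controls were neutral wells for no effect and buffer without enzyme for full effect; nearly all actives have a fitted effect of over 40% in size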
Target sequence (P25779 123-467 limits assumed): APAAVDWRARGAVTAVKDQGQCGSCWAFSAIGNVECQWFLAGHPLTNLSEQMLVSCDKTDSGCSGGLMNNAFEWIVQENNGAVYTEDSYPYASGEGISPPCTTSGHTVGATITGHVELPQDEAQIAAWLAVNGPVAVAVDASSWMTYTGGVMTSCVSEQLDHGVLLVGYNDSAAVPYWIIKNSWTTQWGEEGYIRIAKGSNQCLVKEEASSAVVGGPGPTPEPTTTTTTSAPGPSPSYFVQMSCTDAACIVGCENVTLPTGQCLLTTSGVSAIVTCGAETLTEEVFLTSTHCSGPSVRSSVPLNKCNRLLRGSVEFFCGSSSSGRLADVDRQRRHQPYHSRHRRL
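Enzyme 1.5 nM, Z-FR-AMC 2 uM, NaOAc 100 mM pH 5.5, DTT 5 mM, Triton X-100 0.01%; 15 min RT compound preincubation; kinetic ex360/em450, 60 s delta.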
Cruzain inh noDet = inhibitors of Trypanosoma cruzi cruzain without detergent. AID 1476. purified cruzain, Z-FR-AMC fluorescence, no detergent. Potency, µM, for the others: max response, negative = inhibition, hits mostly inhibitors. 2.3% of 200,000 active;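 further: plate controls were enzyme without inhibitor for no effect and buffer without enzyme for full effect; nearly all actives have a fitted effect of over 40% in size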
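Detergent-free condition (0.00005% Triton X-100) in acetate buffer pH 5.5 with DTT. 1.5 nM enzyme and compound were pre-mixed 15 min, then 2 uM Z-FR-AMC substrate added; reaction progress from fluorescence change between first and third reads (60 s).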
NS1 function inh = blocks influenza NS1 protein function; 0.4% of 270,000 active; Potency, µM (doses to about 46.1 µM), without a hit: top-dose activity, positive = more growth; AID 2326; calls by dose curve; further: actives are rising curves; nearly all actives have a fitted effect of over 50% in size
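Compounds were scored for reversing the slow growth caused by influenza A NS1 in S. cerevisiae, measured by optical density at 600 nm. Assay medium contained 2% galactose at pH 6.0; NS1-free yeast of the same strain were the positive control.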
* marks the source's active call; other numbers are inactive results; ? = inconclusive; nt = no result given; ! = a repeat was not active. Unless noted, the call rests on the fitted dose curve; in most records, active means well fitted curve in the direction sought with a large enough effect; inconclusive means small, poorly fitted or top-dose-only effect, or another doubt; inactive means no such curve, though single readings can be large; an effect the other way counts as inactive or inconclusive. Potency means the concentration at half of the fitted maximal effect.

SMILES | Cruzain Triton | Cruzain inh noDet | NS1 function inh
COc1ccc(-c2cc(C#N)nc(Cl)n2)cc1 | nt | nt | -49.8%
CC(C)(c1cc(Br)c(OCC(Br)CBr)c(Br)c1)c1cc(Br)c(OCC(Br)CBr)c(Br)c1 (stereo not drawn) | -2.3% | -7.7% | nt
CN1/C(=C\C(=S)NC(=O)c2cccc(Br)c2)C(C)(C)c2ccccc21 | 3.55µM* | ? | 26.4%
COc1ccc(NC(=O)COc2ccc(N(C)S(=O)(=O)c3ccc(C)cc3)cc2)cc1 | 0.2% | 15.2% | -2.5%
CC1=CN2C(=N)/C(=C/c3cn(CCCOc4ccccc4C)c4ccccc34)C(=O)N=C2S1 | 0.6% | 3.16µM* | 9.9%
CN(C)S(=O)(=O)c1cccc(NC(=S)N/N=C/C(c2ccccc2)c2ccccc2)c1 | -4.8% | 31.6µM* | 17.7%
COc1ccc(C2c3[nH]c4ccc(OC)cc4c3CCN2C(=O)Nc2ccccc2)cc1 (stereo not drawn) | -6.4% | 25.1µM* | nt
O=C(c1cnccn1)N1CCC2(CCCN(Cc3nccs3)C2)CC1 | 7.7% | 0.1% | nt
CCCCN(C(C)=O)C1CC(=O)N(c2ccc(OCCC)cc2)C1=O (stereo not drawn) | nt | nt | -1.6%
O=C(NCc1ccco1)c1ccc2c(c1)N(Cc1ccc(Cl)cc1)C(=O)c1ccccc1S2(=O)=O | -4.0% | 25.1µM* | nt
CC(=O)[C@H]1CC[C@@H]2[C@]1(C)CC=C1[C@@]23C=C[C@]2(C[C@H](O)CC[C@@]12C)[C@H](C(=O)O)[C@@H]3C(=O)O | -3.3% | -3.1% | -3.2%
CCC1=Nc2cc(C(=O)NCc3ccccc3OC)ccc2Sc2ccc(Cl)cc21 | 0.9% | 31.6µM* | nt
CCOC(=O)C(=O)c1csc(NC(=O)COc2ccc(N(C)S(=O)(=O)c3ccc(F)cc3)cc2)n1 | -3.4% | -3.9% | 6.3%
CCN1CCN(c2oc(/C=C/c3ccccc3)nc2C#N)CC1 | nt | nt | -2.3%
COc1cccc(-n2c(SCC(=O)Nc3cc(C)ccc3C)nc3c(oc4ccccc43)c2=O)c1 | -1.0% | -8.6% | nt
COc1cccc(OCCCn2cc(/C=C3/C(=N)N4C=C(C)SC4=NC3=O)c3ccccc32)c1 | -2.3% | 12.6µM* | 4.4%
COc1ccc(CCNC(=O)CCS(=O)(=O)c2cc3c(cc2Cl)NC(=O)CO3)cc1OC | -2.7% | 8.9% | nt
NC(=O)c1ccc(NC(=O)COC(=O)c2cccc(Oc3ccccc3)c2)cc1 | 0.7% | 15.8µM* | 12.6%
Cc1c(OC(C)C(=O)NCC(O)c2ccccc2)ccc2c3c(c(=O)oc12)CCC3 (stereo not drawn) | nt | nt | -14.7%
CCn1c2c(c(=N)c3c1CCC3)CCC2 | -1.5% | -2.3% | 16.6%
O=C(O)CCC/C=C\CC1C2CCC(O2)C1CNNC(=O)Nc1ccccc1 (stereo not drawn) | 4.4% | 4.0% | nt
O=C(O)c1c(-c2nccc3ccccc23)[nH]c(-c2ccccc2)c1S(=O)(=O)O | 7.9% | 9.8% | -6.6%
Cc1ccc(-n2c(C)cc(/C=N/Nc3ccc([N+](=O)[O-])cn3)c2C)cc1 | -5.7% | 7.94µM* | 15.8%
CCOC(=O)C1CCN(c2c(C(=O)c3ccc(OC)cc3)cnc3ccccc23)CC1 | 1.1% | 31.9% | nt
NC(=O)c1ccc(NC(=O)CSc2nncn2-c2ccccc2)cc1 | nt | nt | 9.5%
SMILES | Cruzain Triton | Cruzain inh noDet | NS1 function inh
COc1cccc(CN2C(=O)c3ccccc3Sc3ccc(C(=O)N(C)Cc4ccccc4)cc32)c1 | -4.8% | -23.3% | nt
Cc1cc(/C=N/Nc2ccc([N+](=O)[O-])cn2)c(C)n1-c1ccccc1 | -2.0% | 3.98µM* | 6.3%
O=C(Nc1ccccc1Cl)c1cc2c(-c3ccccc3)nn(-c3ccccc3)c2s1 | -1.1% | 2.2% | nt
Cc1ccc(C)c(CN2C(=O)c3ccccc3S(=O)(=O)c3ccc(C(=O)NCCC4=CCCCC4)cc32)c1 | 0.2% | 31.6µM* | nt
Cc1cc(C)cc(NC(=O)Cn2c(C)cc(C)c(C#N)c2=O)c1 | -5.9% | 6.4% | nt
Cc1cc2cc(CNC(=O)c3ccc(Br)o3)ccc2n1C | nt | nt | -0.9%
CC(=O)Nc1ccc(/C=N/NC(N)=S)cc1 | -17.1% | 11.2µM* | nt
NC(=NCc1ccccc1)NC(=O)c1nc(Cl)c(N)nc1N | -13.1% | 14.1µM*! | -9.4%
COC(=O)c1sccc1S(=O)(=O)N(CC(=O)NCc1ccc(C)cc1)c1ccc(Cl)cc1 | -3.1% | 19.7% | nt
COc1cccc(C2CC(c3cccs3)=NN2C(=O)CSc2nc3ccccc3o2)c1OC (stereo not drawn) | 3.55µM* | ? | -6.0%
COc1cc(/C=C2/C(=N)N3C=CSC3=NC2=O)ccc1OCCCOc1ccccc1C | -5.4% | -5.1% | 2.9%
O=C(CSc1ccc2ccccc2n1)Nc1nsc(-c2ccc(Cl)cc2)n1 | -0.2% | 31.6µM*! | -6.8%
Cc1cc(C)cc(C(=O)Oc2coc(CSc3nnc(NC(=O)C4CC4)s3)cc2=O)c1 | -3.5% | 2.8% | 4.0%
